RGS4 inh – Inhibitors of Regulator of G Protein Signaling (RGS) 4: qHTS; AID 504845, 2011; Potency, µM (doses to about 114 µM), usual class: inhibitors; Transcreener GDP fluorescence polarization, RGS4-accelerated GTP hydrolysis; actives 0.039% (n = 390,000); further: nearly all actives have a fitted effect of over 75% in size
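MLSMR compounds (23 nl, pin-transferred) preincubated 10 min at room temperature with a 500nM (2x) first reagent, then RGS4 at 900nM (2x) plus Transcreener GDP mix added; fluorescence polarization (620/688 nm) read before and after 90 min at 30 °C.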
DRD3 antagonist – qHTS of D3 Dopamine Receptor Antagonist: qHTS. D(3) dopamine receptor (Homo sapiens), P35462. D3R cells, DiscoveRx beta-arrestin luminescence, antagonist mode; stronger effect = lower value. max response, negative = inhibition, %. actives 2.5% (n = 360,000). AID 652054, 2013; in the data active means max response below about -50%; inconclusive means no clear call, values can overlap the other calls
Target sequence (P35462 whole entry, looked up): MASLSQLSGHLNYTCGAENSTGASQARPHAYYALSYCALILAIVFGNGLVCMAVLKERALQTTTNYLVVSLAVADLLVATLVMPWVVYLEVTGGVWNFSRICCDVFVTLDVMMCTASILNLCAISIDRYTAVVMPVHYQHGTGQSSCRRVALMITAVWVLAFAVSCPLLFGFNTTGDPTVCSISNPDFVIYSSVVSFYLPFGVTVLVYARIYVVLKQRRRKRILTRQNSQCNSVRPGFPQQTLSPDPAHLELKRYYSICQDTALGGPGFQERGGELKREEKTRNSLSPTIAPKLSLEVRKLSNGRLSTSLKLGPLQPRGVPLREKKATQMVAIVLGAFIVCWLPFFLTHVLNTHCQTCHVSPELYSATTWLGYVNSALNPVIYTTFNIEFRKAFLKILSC
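Cells plated overnight at 1500 cells/well, then exposed to library compounds with dopamine controls for 90 minutes at 37 degrees C. DiscoveRx reagent added for 30–60 minutes at room temperature; luminescence read, quantitative HTS format.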
PTHR1 agonist – qHTS for PTHR1 Agonists: Primary Screen. Parathyroid hormone/parathyroid hormone-related peptide receptor (Homo sapiens), Q03431. HEK293 GP2 PTHR1 cells, GloSensor cAMP luminescence, 1 h. Potency, µM (doses to about 115 µM), most hits filed as activators. actives 0.075% (n = 410,000). AID 743266, 2014; further: nearly all actives have a fitted effect of over 55% in size
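HEK-293-derived GP2 cells expressing PTHR1 and a GloSensor cAMP reporter, 3,000/well, plated overnight, given luciferin plus IBMX (each 0.5 mM as added) for 1 h at 37 °C, then compound for 1 h at 37 °C. Luminescence was read after 15 min at room temperature.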
BRCA1 expr up – qHTS Assay to Identify Small Molecule Activators of BRCA1 Expression. actives 1.1% (n = 380,000). Potency, µM (highest dose often 46.1 µM), most hits filed as activators. MCF7-BRCA1-FFLuc reporter, luminescence, 48 h; response scale: scaled: vehicle 0%, 10 µM genistein 100%; further: nearly all actives have a fitted effect of over 80% in size
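Cells: MCF7-BRCA1-FFLuc, 2000/well. Exposure: 48 h, 37 °C, 5% CO2. Read: luminescence, 15 min post-substrate. Controls: genistein 10 microM (maximal activation), DMSO (neutral).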
D3 ag – qHTS of D3 Dopamine Receptor Agonist: qHTS; actives 0.58% (n = 410,000); max activation, %; D3R DiscoveRx beta-arrestin cells, luminescence, 90 min; in the data active means max activation above about 30%
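Agonist-mode cell screen: cells plated at 1500/well and incubated overnight at 37 °C, then exposed to library compounds for 90 min at 37 °C. Detection reagent was added for 30–60 min at room temperature, and luminescence was read.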
B2AR arrestin – qHTS assay of beta-arrestin-biased ligands of beta2-adrenergic receptor; AID 492947, 2010; Beta-2 adrenergic receptor (Homo sapiens), P07550; Potency, µM (highest dose often 46.1 µM), hits mostly activators; actives 0.02% (n = 330,000); beta-arrestin recruitment to beta2AR, cell-based reporter; further: nearly all actives have a fitted effect of over 65% in size
Each line names hits and unclear results; the compound was inactive in the other large screens; ! = not confirmed by another sample. Sampled rows, rich in hits. Any-hit rate of the full collection: about 3.7%. Unless noted, the call rests on the fitted dose curve; in most records, active means well fitted curve in the direction sought with a large enough effect; inconclusive means small, poorly fitted or top-dose-only effect, or another doubt; inactive means no such curve, though single readings can be large; an effect the other way counts as inactive or inconclusive.

COc1ccc(CC2(CO)CCN(Cc3ccc4nsnc4c3)CC2)cc1	DRD3 antagonist -73.0
CN(C)S(=O)(=O)c1ccc(C(=O)OCc2nnc(-c3ccccc3)o2)cc1	none
CCN1CCCC1CNC(=O)c1cc([N+](=O)[O-])c(N(C)C)cc1OC (stereo unspecified)	DRD3 antagonist -103
COc1ccc(C2=NN(CC(=O)NCCc3ccc(OC)c(OC)c3)C(=O)CC2)cc1	none (no result: DRD3 antagonist, BRCA1 expr up, B2AR arrestin)
O=C(OCc1ccccc1)c1ccc2c(c1)-c1ccccc1C2=O	BRCA1 expr up 8.9µM
O=[N+]([O-])c1ccc(/C=C/c2ccncc2)cc1	BRCA1 expr up 10µM
COc1ccc(NC(=O)c2oc3ccc(S(=O)(=O)N(C)C4CCCCC4)cc3c2C)cc1Cl	none (no result: DRD3 antagonist, BRCA1 expr up, B2AR arrestin)
c1ccc(COc2cccc(CN3CCN(c4ccccn4)CC3)c2)cc1	D3 ag 39 (no result: B2AR arrestin)
O=C(CSc1nc(O)c(C(c2ccccc2)c2ccccc2)c(=O)[nH]1)N1CCOCC1	DRD3 antagonist -62
O=C1CCCCC1CCc1ccncc1 (stereo unspecified)	none (no result: B2AR arrestin)
CCc1ccc2c(c1)c(=O)c(S(=O)(=O)c1ccccc1)cn2CC(=O)Nc1ccc(OC)cc1	none (no result: DRD3 antagonist, B2AR arrestin)
O=C(/C=C/c1cccs1)N1CCCC1	none
Cc1ccc2nc(NC(=O)c3cc(=O)c4cc(Cl)ccc4o3)sc2c1	none (no result: DRD3 antagonist, BRCA1 expr up, B2AR arrestin)
C(#Cc1ccc2c(c1)COc1c3ccccc3nn1-2)c1ccccc1	BRCA1 expr up inconclusive
CCSC1=NC2(CCCCC2)Nc2sc3c(c21)CCCC3	RGS4 inh inconclusive, DRD3 antagonist -61
Cc1ccc(-c2nnc(COC(=O)c3ccco3)o2)cc1	DRD3 antagonist -95
O=C(Nc1nccs1)c1ccc(-c2ccc([N+](=O)[O-])cc2)o1	RGS4 inh inconclusive, BRCA1 expr up 3.2µM
CCOc1ccc(-c2nnn(CC(=O)c3ccc4c(c3)OCCO4)n2)cc1	D3 ag 37
CCOC(=O)N1CCN(C(=O)c2cccc(S(=O)(=O)Nc3ccccc3Cl)c2)CC1	none
Nc1nonc1/C(=N/O)N1CCN(CCO)CC1	DRD3 antagonist -64
COc1ccc(Nc2nc3ccccc3s2)cc1	BRCA1 expr up 5µM
N=c1oc2ccccc2cc1C(=O)NC1CCCCCC1	BRCA1 expr up 4.5µM
Cc1ccc(Nc2nc(N)nc(CSc3nccn3C)n2)c(C)c1	BRCA1 expr up 7.08µM
CCOC(=O)c1cn(CC(=O)Nc2ccccc2C(=O)OCC)nn1	DRD3 antagonist -72
Cc1oc(-c2ccccc2Cl)nc1Cn1c(SCc2cccc(F)c2)nc2cccnc21	D3 ag 44 (no result: DRD3 antagonist, BRCA1 expr up, B2AR arrestin)
COc1ccc(NC(=O)N(C)C[C@@H]2Oc3cc(C#CCN(C)C)ccc3S(=O)(=O)N([C@H](C)CO)C[C@H]2C)cc1	none (no result: RGS4 inh, B2AR arrestin)
O=C(c1noc2c1CCCCC2)N1CCN(c2ccc(Cl)cc2)CC1	none (no result: DRD3 antagonist, BRCA1 expr up, B2AR arrestin)
O=c1[nH]c(Cc2ccccc2Cl)nc2ccccc12	none
O=C(Oc1cccc(C(=S)N2CCOCC2)c1)c1ccc([N+](=O)[O-])cc1[N+](=O)[O-]	DRD3 antagonist -51
CCN(CC)CCNC(=O)CSc1nc2nc(C)c(Cc3ccccc3)c(C)n2n1	none (no result: DRD3 antagonist, BRCA1 expr up, B2AR arrestin)
O=C1c2ccccc2NC(c2ccccc2)N1c1ccc(O)cc1 (stereo unspecified)	none
Cc1ccccc1S(=O)(=O)NC(=O)C1(C)CCN1C(=O)c1cccc2ccccc12 (stereo unspecified)	none (no result: RGS4 inh, B2AR arrestin)
